MPTP block: inhibitors of mitochondrial permeability transition pore; isolated mouse mitochondria, Ca2+ swelling absorbance, 30 min; inhibition, % at 10 µM; hit rate 1.4% among 360,000; AID 602449;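 active = inhibition of 50% or more, scaled per plate between neutral and stimulator controls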;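 note: 0% = DMSO wells given calcium and 100% = 1 mM EGTA wells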
Mdm2-MdmX inh: disrupts the human Mdm2-MdmX interaction | O15151+Q00987 | SaOS-2 split-luciferase Mdm2/MdmX complementation, luminescence | inhibition, % at 8 µM | hit rate 3% among 330,000 | AID 485346;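 active = inhibition of at least 50% at 8 µM in the primary screen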
Target sequence (O15151 whole entry, looked up): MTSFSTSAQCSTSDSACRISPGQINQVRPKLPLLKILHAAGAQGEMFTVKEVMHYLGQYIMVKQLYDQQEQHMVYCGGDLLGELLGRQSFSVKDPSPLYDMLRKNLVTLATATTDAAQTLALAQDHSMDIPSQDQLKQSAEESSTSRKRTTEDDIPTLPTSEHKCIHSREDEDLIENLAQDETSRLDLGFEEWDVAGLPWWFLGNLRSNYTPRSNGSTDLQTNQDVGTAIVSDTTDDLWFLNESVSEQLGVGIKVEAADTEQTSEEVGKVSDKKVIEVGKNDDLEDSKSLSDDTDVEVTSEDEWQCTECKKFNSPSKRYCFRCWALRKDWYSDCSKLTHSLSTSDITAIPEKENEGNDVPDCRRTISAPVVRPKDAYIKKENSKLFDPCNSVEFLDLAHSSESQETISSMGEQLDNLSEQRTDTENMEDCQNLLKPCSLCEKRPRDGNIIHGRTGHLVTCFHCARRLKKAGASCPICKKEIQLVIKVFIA
Target sequence (Q00987 whole entry, looked up): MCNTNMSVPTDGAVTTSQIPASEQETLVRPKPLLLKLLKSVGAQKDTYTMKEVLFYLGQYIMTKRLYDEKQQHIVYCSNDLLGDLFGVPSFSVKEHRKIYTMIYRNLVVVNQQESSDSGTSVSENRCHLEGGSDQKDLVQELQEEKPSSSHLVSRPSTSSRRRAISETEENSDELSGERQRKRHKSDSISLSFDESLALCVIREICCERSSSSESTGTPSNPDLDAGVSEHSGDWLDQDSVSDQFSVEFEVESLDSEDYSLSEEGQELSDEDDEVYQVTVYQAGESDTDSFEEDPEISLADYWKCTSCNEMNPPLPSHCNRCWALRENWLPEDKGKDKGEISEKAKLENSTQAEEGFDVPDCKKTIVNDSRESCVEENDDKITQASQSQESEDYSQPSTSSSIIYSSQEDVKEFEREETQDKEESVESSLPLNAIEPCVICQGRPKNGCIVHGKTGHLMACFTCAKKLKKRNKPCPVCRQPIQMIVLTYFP
Beta apoptosis: beta cell apoptosis inhibition. INS-1E cytokine-induced death, ATP luminescence, 48 h; percent of positive-control rescue, neutral wells zero. protection from apoptosis, % (concentration not given with the values). hit rate 0.8% among 300,000. AID 435005;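 active = Every replicate reaches about 75%, or at least half do and their mean reaches it too, limit read from the data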;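 note: 0% = cytokine-treated negative control wells and 100% = positive control rescue; higher means more ATP so stronger rescue from cytokine killing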
CSC inhib: cancer stem cell inhibition; cancer stem cell-like cells viability, luminescence; inhibition, % at 7.5 µM; hit rate 1.1% among 300,000; in the data active = inhibition above about 75%; tested in HMLE shEcad cells
GRIN3A LBD mod: modulates the human NR3A ligand-binding domain. Tm shift relative to glycine control, % at 25 µM. NR3A LBD differential scanning fluorimetry, Tm shift; 0% = protein alone, 100% = glycine-bound protein. hit rate 2.5% among 340,000;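 active = melting temperature shift of at least 10% of the positive control shift, at one fixed dose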
Gli-Sufu block: antagonists of Gli-Sufu signaling. Sufu-KO-LIGHT fibroblasts, Gli luciferase reporter luminescence. inhibition, % at 5 µM. hit rate 0.74% among 340,000;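 active = inhibition above about 55%, limit read from the data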;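 note: 0% = DMSO-treated cells and 100% = wells with medium but no cells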
Numbers without * were called inactive; / = no result shown. Hits are enriched below; roughly 6.6% of the tested compounds scored in any of these assays.

SMILES	MPTP block	Mdm2-MdmX inh	Beta apoptosis	CSC inhib	GRIN3A LBD mod	Gli-Sufu block
O=C1N=c2ccccc2=C1c1sc(=O)[nH]c1O	2	12	1	3	-16	-10
Cc1cc(C)c(OCC(=O)Nc2ccc(N3CCOCC3)cc2)c(Br)c1	1	12	/	1	/	/
Cc1ccc(-c2cc(=O)[nH]c3ccccc23)cc1	0	36	17	8	0	-13
Cc1ccc(C(C)NC(=O)/C(C#N)=C\c2c(C)[nH]c3ccccc23)cc1 (stereo unspecified)	2	-5	-7	1	17*	-1
O=C(Nc1cccc(O)c1)c1ccc(S(=O)(=O)N2CCCCCC2)cc1	0	10	/	/	2	-13
CCOC(=O)CC(=O)CSc1nc2c(c(C)c1C#N)CCC2	-3	21	-7	5	20*	-22
COc1ccc(C(=O)NC(=S)Nc2ccccc2N2CCCCC2)cc1[N+](=O)[O-]	5	17	0	101*	5	22
CCOC(=O)c1c(C)n(C)c2cc(Br)c(OC)cc12	0	-3	-8	/	11*	-4
O=C(OCCN1C(=O)c2ccccc2C1=O)c1cc(S(=O)(=O)N2CCOCC2)ccc1F	-1	3	-2	-13	-1	-1
O=C(O)c1cccc(NC(CNS(=O)(=O)c2ccc(Cl)cc2)c2ccccc2)c1 (stereo unspecified)	0	7	-8	2	-7	-4
CC(/C=C1\SC(=O)N(CC(=O)Nc2cccc(O)c2)C1=O)=C\c1ccccc1	5	-9	-3	117*	19*	9
CS(=O)(=O)c1ccc2nc(NC(=O)c3ccc(NS(=O)(=O)c4cccc([N+](=O)[O-])c4)cc3)sc2c1	7	8	-2	18	16*	8
COc1cc([N+](=O)[O-])ccc1NC(=O)Nc1nc2c(s1)CCCC2	43	-17	/	/	11*	4
Cc1cc(=O)nc2c3ccccc3n(CC(=O)NC(C)c3ccc4c(c3)OCCO4)n12 (stereo unspecified)	-1	-2	-2	6	13*	-10
O=C(Cn1cnc2cc([N+](=O)[O-])ccc2c1=O)Nc1cccc(S(=O)(=O)N2CCCCC2)c1	0	/	/	/	-5	8
CCCNCC1C(Oc2ccc(Cl)cc2Cl)C(=O)N1c1cccc(C)c1C (stereo unspecified)	-1	-4	44	81*	-7	27
COc1ccc(C(=O)NNC(=O)C(=O)Nc2ccc(C)cc2)cc1	1	24	0	6	-6	6
C[C@H]1CCCCO[C@H](CN(C)C(=O)C2CCCCC2)[C@@H](C)CN([C@@H](C)CO)C(=O)c2cc(NC(=O)NC3CCCCC3)ccc2O1	0	/	/	/	/	/
Cc1ccc(N/N=C/c2ccncc2)cc1	0	-26	-1	79*	3	-58
COc1ccc(NC(=S)NNc2ccc(S(=O)(=O)Nc3ccccc3C(=O)O)cc2[N+](=O)[O-])cc1	3	5	12	21	16*	5
Cc1cc(C)c(NC(=S)N(CCN(C)C)C(C)c2cccnc2)c(C)c1 (stereo unspecified)	-1	7	-1	-5	2	12
Nc1ccccc1SCC(=O)Nc1nc(-c2ccccc2)cs1	0	-9	-11	127*	11*	1
Cc1ccc(-n2c(SCC(=O)Nc3ccc(Cl)cc3)nc(O)cc2=O)cc1	1	22	-12	-10	-6	-7
Cc1ccc(-c2csc(Nc3ccccn3)n2)cc1	0	-115	7	5	-3	-42
CC1(C(=O)NS(=O)(=O)Cc2ccccc2)CCN1C(=O)CCc1ccccc1 (stereo unspecified)	0	/	/	/	/	/
SMILES	MPTP block	Mdm2-MdmX inh	Beta apoptosis	CSC inhib	GRIN3A LBD mod	Gli-Sufu block
CC(O)[C@H]1CN=C(N)N1CCCCC1CCCCC1 (stereo partly specified)	-1	40	6	5	0	7
CC(=O)c1cc2c(cc1NC(=O)CSc1nnc(C3CC3)n1C)OCO2	-1	/	/	/	/	/
Cc1sc2nc(SCCN(C)C)n(-c3ccccc3)c(=O)c2c1-c1ccc(F)cc1	0	23	-1	109*	-2	10
Cc1cc(C2=NNC(=NC3CC3)SC2)c(C)n1-c1ccccc1	1	/	/	/	0	91*
COC(=O)[C@@H](N)CS	-2	7	3	-2	3	-6
O=C(CNC(=O)C1CCCCC1)OC(C(=O)c1ccccc1)c1ccccc1 (stereo unspecified)	0	22	1	3	-1	-3
CC(C)C(C(=O)NCc1ccccc1)N1CCN(c2ccccc2F)CC1 (stereo unspecified)	-2	/	/	/	/	/
COc1ccccc1N1CCN(C(=O)c2c(-c3c(F)cccc3Cl)noc2C)CC1	0	-1	/	/	-2	-15
O=C(CC1SC(N2CCCCC2)=NC1=O)Nc1cccc(C(=O)NCc2ccc(F)cc2)c1 (stereo unspecified)	-1	21	/	/	0	-5
Cc1nn(-c2ccccc2)c(N)c1N=Nc1ccc(Cl)cc1	5	-123	-2	79*	4	-93
O=C(N/N=C/c1cccs1)c1cc(-c2ccc3ccccc3c2)n[nH]1	3	28	31	1	13*	-7
Cc1ccc(C)c(Cc2c(C)nc3c(C(=O)NCc4ccc5c(c4)OCO5)cnn3c2C)c1	/	10	11	78*	/	/
N#C/C(=C\c1cc([N+](=O)[O-])c(N2CCOCC2)cc1N1CCOCC1)c1nc2ccccc2[nH]1	0	49	15	-9	-8	15
CC1=C(C(=O)N2CCOCC2)CC(CC(=O)NCC2CCCCC2)C(=O)N1Cc1ccccc1 (stereo unspecified)	-4	/	/	/	/	/
Cc1ccc(Nc2nc(Cl)c(C=O)s2)cc1Cl	23	17	17	9	21*	-6
CCCCC(=O)N(C)c1c(C)nc2ccc(C(=O)Nc3cccc(OC)c3)cn12	0	/	/	/	/	/
COc1cccc(-c2nc(C#N)c(N3CCN(C(=O)c4ccco4)CC3)o2)c1	0	30	-3	-17	11*	-6
O=C(O)c1ccc(/C=N/N2CCN(Cc3cccc4ccccc34)CC2)cc1	-1	-21	2	-12	192*	20
Cc1ccc(NC2=C(Cl)C(=O)c3ccccc3C2=O)cc1	2	/	3	112*	-5	5
O=C1C(=O)N(CCCn2ccnc2)C(c2ccc(Br)cc2)/C1=C(\O)c1ccc2c(c1)OCCO2 (stereo unspecified)	-1	27	1	-1	1	-10
CCn1c(=O)cc(SCC(=O)Nc2ccc(Cl)cc2)c2ccccc21	2	31	/	-4	-4	-58
COc1ccc(/C=N/NC(=O)c2ccccc2O)cc1CN1CCOCC1	2	33	4	3	1	15
N#CC1C(=O)c2ccccc2C1c1ccccc1 (stereo unspecified)	0	/	/	/	20*	-3
COC(=O)N/N=C/c1ccc(OC(=O)/C=C/c2ccco2)cc1	2	6	-5	-11	11*	2
COc1cc2c(cc1NC(=O)c1cccnc1)oc1ccccc12	-3	-10	-9	-7	20*	15
